Experimental data reported in PubChem BioAssay (NCATS).
Where “and” joins values, the source holds several entries; their conditions need not be identical. Equal entries are not always repeated. Records with an inconclusive call do not appear. Entries that show only a call come without a potency. Some structures have more than one record in an assay (separate samples or runs), and their calls can disagree. Calls of active or inactive are those of the source. The call rests on the fitted dose curve; in most records, active means well fitted inhibition curve with a large enough effect; inconclusive means small, poorly fitted or top-dose-only effect; inactive means flat fitted curve, though single readings scatter. Peptide text beside a SMILES is read from it.

Tested on: NIH3T3
Assay: qHTS assay to identify novel small-molecules to repurpose for Merkel cell carcinoma treatment (AID 1296009); further: nearly all actives have a fitted effect of over 60% in size
Conditions: MCC and control cell lines, CellTiter-Glo viability, 72 h; at 44.8 µM (top of the series) unless noted
In short: (§1)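 Cells were incubated with compound for 72 hr at 37 degree celsius before CellTiter-Glo addition. Luminescence was normalized with no-cell wells as full cytotoxicity and DMSO as baseline.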
Potency means the concentration at half of the fitted maximal effect.

Compound	outcome
Cc1cc2cc3c(C)cc(=O)oc3c(C)c2o1	inactive
COc1ccc2cc([C@H](C)C(=O)O)ccc2c1	inactive
COc1cc(C(C)=O)ccc1OCCCN1CCC(c2noc3cc(F)ccc23)CC1	inactive
Clc1ccc(C(Cn2ccnc2)OCc2ccc(Sc3ccccc3)cc2)c(Cl)c1 (stereo not given)	inactive
CC1=C(C)C(=O)C(C(CCCCCC(=O)O)c2ccccc2)=C(C)C1=O (stereo not given)	inactive
CCC1=C(C)CN(C(=O)NCCc2ccc(S(=O)(=O)NC(=O)NC3CCC(C)CC3)cc2)C1=O (stereo not given)	inactive
Clc1ccc(C(Cn2ccnc2)OCc2c(Cl)cccc2Cl)c(Cl)c1 (stereo not given)	inactive
O=C(O)CCNC(=O)c1ccc(N=Nc2ccc(O)c(C(=O)O)c2)cc1	inactive
Cc1nc(-c2ccc(OCC(C)C)c(C#N)c2)sc1C(=O)O	inactive
Cc1c(C(=O)NN2CCCCC2)nn(-c2ccc(Cl)cc2Cl)c1-c1ccc(Cl)cc1	inactive
CCN(CCO)CCCC(C)Nc1ccnc2cc(Cl)ccc12 (stereo not given)	inactive [at 4.96 µM]
CN(C)C(=O)COC(=O)Cc1ccc(OC(=O)c2ccc(N=C(N)N)cc2)cc1	inactive
CC(=O)Nc1ccc(O)cc1	inactive
COC1=C(OC)C(=O)C(CCCCCCCCCCO)=C(C)C1=O	inactive
CC1(C)CCC(C)(C)c2cc(NC(=O)c3ccc(C(=O)O)cc3)ccc21	inactive
COC(=O)C1=C(C)NC(C)=C(C(=O)OCCCN2CCC(c3ccccc3)(c3ccccc3)CC2)C1c1cccc([N+](=O)[O-])c1 (stereo not given)	inactive
O=C(NC(Cc1cc(=O)[nH]c2ccccc12)C(=O)O)c1ccc(Cl)cc1 (stereo not given)	inactive
CN(c1nccc(=O)[nH]1)C1CCN(c2nc3ccccc3n2Cc2ccc(F)cc2)CC1	inactive
Cc1cc2c(s1)Nc1ccccc1N=C2N1CCN(C)CC1	inactive
CC1=C(C(=O)O)N2C(=O)[C@@H](NC(=O)[C@H](N)C3=CCC=CC3)[C@H]2SC1	inactive
CN(C)c1ccc(O)c2c1C[C@H]1C[C@H]3[C@H](N(C)C)C(=O)C(C(N)=O)=C(O)[C@@]3(O)C(=O)C1=C2O	inactive
Cc1ncc([N+](=O)[O-])n1CC(C)O (stereo not given)	inactive

Tested on: UISO
Assay: as above
Conditions: MCC and control cell lines, CellTiter-Glo viability, 72 h; series mostly up to 46 µM; activity change, negative = cytotoxicity: at the top concentration
In short: as §1

Compound	Potency	activity change, negative = cytotoxicity
Cc1cc2cc3c(C)cc(=O)oc3c(C)c2o1	inactive	–
CN(C)[C@@H](CCOc1cccc2ccccc12)c1ccccc1	–	-20.9% (inactive)
COc1ccc2cc([C@H](C)C(=O)O)ccc2c1	inactive	–
COc1cc(C(C)=O)ccc1OCCCN1CCC(c2noc3cc(F)ccc23)CC1	–	-5.07% (inactive)
Cc1ccc(C)c(OCCCC(C)(C)C(=O)O)c1	inactive	–
CCC[C@@H]1C[C@@H](C(=O)N[C@@H]([C@H]2O[C@H](SC)[C@H](O)[C@@H](O)[C@H]2O)[C@@H](C)O)N(C)C1	inactive	–
Clc1ccc(C(Cn2ccnc2)OCc2ccc(Sc3ccccc3)cc2)c(Cl)c1 (stereo not given)	–	-17.3% (inactive)
CS(=O)(=O)OCCCCOS(C)(=O)=O	inactive	–
CC(=O)NC[C@H]1CN(c2ccc(N3CCOCC3)c(F)c2)C(=O)O1	–	-0.0473% (inactive)
CC1=C(C)C(=O)C(C(CCCCCC(=O)O)c2ccccc2)=C(C)C1=O (stereo not given)	inactive	–
COc1cc2nc(N3CCN(C(=O)C4CCCO4)CC3)nc(N)c2cc1OC (stereo not given)	inactive	–
CCC1=C(C)CN(C(=O)NCCc2ccc(S(=O)(=O)NC(=O)NC3CCC(C)CC3)cc2)C1=O (stereo not given)	inactive	–
O=C(O)CCNC(=O)c1ccc(N=Nc2ccc(O)c(C(=O)O)c2)cc1	inactive	–
Cc1nc(-c2ccc(OCC(C)C)c(C#N)c2)sc1C(=O)O	inactive	–
Cn1c(NCCN(CCO)CCCc2ccc([N+](=O)[O-])cc2)cc(=O)n(C)c1=O	inactive	–
CCN(CCO)CCCC(C)Nc1ccnc2cc(Cl)ccc12 (stereo not given)	inactive	–
CN(C)C(=O)COC(=O)Cc1ccc(OC(=O)c2ccc(N=C(N)N)cc2)cc1	inactive	–
CC(=O)Nc1ccc(O)cc1	inactive	–
COC(=O)[C@H](Cc1ccccc1)NC(=O)[C@@H](N)CC(=O)O (H-Asp-Phe-OMe)	inactive	–
CC1(C)CCC(C)(C)c2cc(NC(=O)c3ccc(C(=O)O)cc3)ccc21	inactive	–
COC(=O)C1=C(C)NC(C)=C(C(=O)OCCCN2CCC(c3ccccc3)(c3ccccc3)CC2)C1c1cccc([N+](=O)[O-])c1 (stereo not given)	inactive and 18.8 µM (active)	–
O=C(NCC1CCCCN1)c1cc(OCC(F)(F)F)ccc1OCC(F)(F)F (stereo not given)	–	-14.6% (inactive)
O=C(NC(Cc1cc(=O)[nH]c2ccccc12)C(=O)O)c1ccc(Cl)cc1 (stereo not given)	inactive	–
